A selection: hits, their analogues and other compounds. The true share with any hit is near 28%.
CD11b adhes enh – enhancers of human CD11b/CD18 binding to fibrinogen; P05107+P11215; K562 CD11b/CD18 adhesion to fibrinogen, ATPlite luminescence; activation, % at 10 µM; 93,000 tested, 0.07% active; AID 1499;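 active = 10 µM primary screen giving 50% or more activity, confirmed by 40% or more on retest at that dose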
CYP2C19 inhib – blocks human cytochrome P450 2C19 | CYP2C19 Supersomes, luciferin-H EGE luminescence, 30 min | inhibition, % at 5 µM | 96,000 tested, 21% active;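 active = CYP2C19 inhibition above a set limit at 5 µM in the primary screen, cut at about 50% in these data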
CYP2C9 activ – activators of human CYP2C9 | recombinant CYP2C9, luciferin-H conversion, luminescence; hits give high values; factor 1 = untreated enzyme, 0 = blocked | P11712 | activation factor at 5 µM | 96,000 tested, 1.4% active;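 active = activation factor of 2 or more for CYP2C9 at a 5 µM dose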
Target sequence (P11712 whole entry, looked up): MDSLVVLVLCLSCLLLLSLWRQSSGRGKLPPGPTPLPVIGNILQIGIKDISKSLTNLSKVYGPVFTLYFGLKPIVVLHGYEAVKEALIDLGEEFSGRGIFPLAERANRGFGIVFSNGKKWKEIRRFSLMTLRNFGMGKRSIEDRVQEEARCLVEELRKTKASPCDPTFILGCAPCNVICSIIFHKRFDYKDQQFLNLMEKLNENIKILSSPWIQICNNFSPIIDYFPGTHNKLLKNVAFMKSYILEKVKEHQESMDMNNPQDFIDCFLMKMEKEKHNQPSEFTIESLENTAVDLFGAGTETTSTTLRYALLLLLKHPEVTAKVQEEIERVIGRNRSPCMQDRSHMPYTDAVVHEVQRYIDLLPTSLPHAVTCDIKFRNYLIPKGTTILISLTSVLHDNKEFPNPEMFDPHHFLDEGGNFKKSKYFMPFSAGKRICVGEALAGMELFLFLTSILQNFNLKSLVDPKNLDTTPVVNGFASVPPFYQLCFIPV
Mac1 fbg inh – inhibitors of human CD11b/CD18 binding to fibrinogen. P05107+P11215. K562 CD11b/CD18 adhesion to fibrinogen, ATPlite luminescence; Mn2+ added to activate the integrin. inhibition, % at 10 µM. 93,000 tested, 0.54% active;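 active = primary inhibition of 50% or more at 10 µM, then 40% or more on retest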
CYP2C9 inhib – blocks human cytochrome P450 2C9 | P11712 | CYP2C9 Supersomes, luciferin-H conversion, luminescence | inhibition, % at 5 µM | 96,000 tested, 20% active;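 active = blocking of liver enzyme CYP2C9 beyond about 50% at 5 µM, limit read from the data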
CYP2C19 act – cytochrome P450 2C19 (human) activation. 96,000 tested, under 10 active. P33261. activation factor at 5 µM. AID 1025. recombinant CYP2C19, luciferin-H EGE luminescence; hits give high values; 0 = fully inhibited enzyme, 1 = untreated enzyme;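 active = activation factor of at least 2 at 5 µM in the primary screen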
Large screens that a line does not name were inactive.

COC(=O)c1sccc1-c1ccc(/C=N/OC(=O)c2ccccc2)o1	none (no result: CD11b adhes enh, Mac1 fbg inh)
CSc1nc(Oc2ccc(=O)n(C)n2)nc(N(C)C)n1	none (no result: CD11b adhes enh, Mac1 fbg inh)
CCn1cc(/C=N/NS(=O)(=O)c2ccc(C)cc2)c(C)n1	CYP2C19 inhib 88, CYP2C9 inhib 83
COc1ccc(S(=O)(=O)Cc2ccc(C(=O)N3CCN(c4cccc(C)c4C)CC3)o2)cc1	CYP2C19 inhib 56, CYP2C9 inhib 76
Cc1ccc(S(=O)(=O)NCCOC(=O)Nc2sc(=S)n(C)c2C)cc1	CYP2C19 inhib 73
COCCn1c(COc2ccc(C)cc2)nc2ccccc21	CYP2C19 inhib 65.0
c1ccc(-n2nnnc2SCc2ccccn2)cc1	CYP2C19 inhib 88
CCCOc1ccc(C(=O)Nc2c[nH]c(=O)[nH]c2=O)cc1	none (no result: CYP2C19 inhib, CYP2C9 activ, CYP2C9 inhib, CYP2C19 act)
Cc1cccc(NC(=O)CC2SC(=O)N(c3ccccc3)C2=O)c1 (stereo not given)	none
COCCNC(=O)C(c1ccc(F)cc1)N(Cc1ccco1)C(=O)CCC(=O)Nc1nccs1 (stereo not given)	CYP2C19 inhib 53
CCOc1ccc(NC(=O)C2CC(=O)N(C(C)C)C2)cc1 (stereo not given)	none
Cc1ccc(C)c(NC(=O)C2CC(O)CN2C(=O)OC(C)(C)C)c1 (stereo not given)	none (no result: CD11b adhes enh, Mac1 fbg inh)
CCCCCCCC(=O)NNC(=O)c1ccc(F)cc1	none (no result: CD11b adhes enh, Mac1 fbg inh)
O=C1Nc2ccccc2C(O)(C(=O)NC2CC2)N1c1ccc(Cl)c(Cl)c1 (stereo not given)	none
COc1cc2cc(CN(Cc3nnnn3Cc3ccco3)C3CCCCC3)c(=O)[nH]c2cc1OC	none
COc1cccc(C2CC(c3ccccc3)n3ncnc3N2)c1 (stereo not given)	CYP2C19 inhib 51
CCCn1c(SCC(=O)NCCc2ccccc2)nnc1-c1ccccn1	CYP2C19 inhib 56, CYP2C9 inhib 56 (no result: CD11b adhes enh, Mac1 fbg inh)
COC(=O)CSC(C(=O)Nc1ccc(C)c(C)c1)c1ccccc1 (stereo not given)	CYP2C19 inhib 92, CYP2C9 inhib 60
Cc1ccc(NC2=NC(c3ccc(C)cc3)n3c(nc(C)cc3=O)N2)cc1 (stereo not given)	CYP2C19 inhib 71, CYP2C9 inhib 50
Cc1ccc(=O)n(C(C(=O)NCc2ccco2)C(=O)c2ccc(F)cc2)c1 (stereo not given)	none
Cc1ccc(S(=O)(=O)/C(C#N)=C/c2c(N3CCN(C)CC3)nc3c(C)cccn3c2=O)cc1	CYP2C9 inhib 85
CCOC(=O)N1CCN(c2ccc(S(=O)(=O)N(Cc3ccccc3)Cc3ccccc3)cn2)CC1	none
Cn1cccc1C(=O)OCC(=O)Nc1cc(C(C)(C)C)nn1-c1ccccc1	none
COc1cc(/C=N/NC(=S)Nc2cccc(S(=O)(=O)N(C)C)c2)cc(OC)c1O	none (no result: CYP2C19 inhib, CYP2C9 activ, CYP2C9 inhib, CYP2C19 act)
Cc1ccc(NC(=S)N(Cc2ccco2)C2CCN(C(C)C)CC2)cc1	none (no result: CYP2C19 inhib, CYP2C9 activ, CYP2C9 inhib, CYP2C19 act)
CCn1c(SCC(=O)c2ccccc2)nnc1-c1cnccn1	CYP2C19 inhib 54
CCOc1ccc(C(=O)/C=C/c2ccccc2C(F)(F)F)cc1	none
Cc1cc(N(C)C)c(C#N)c(N2CCOCC2)n1	none
O=[N+]([O-])/C(C(Cl)=C(Cl)Cl)=C(\Nc1ccc(F)cc1)n1cncn1	none
O=C(CSc1nnc(-c2ccccn2)n1Cc1ccco1)c1ccc(-c2ccccc2)cc1	none
COc1ccc(CCNC(=O)CSc2nc(C)nc3c2c(=O)n(C)c(=O)n3C)cc1OC	none
CCN(CC)S(=O)(=O)c1cccc(C(=O)N[C@H](C(=O)O)C(C)C)c1	none
CCn1c(COc2ccccc2)nnc1SCC(=O)c1cccc([N+](=O)[O-])c1	none
O=C(CSc1nc(Nc2ccccc2)nc(N2CCOCC2)n1)Nc1ccc([N+](=O)[O-])cc1	CYP2C19 inhib 53, CYP2C9 inhib 77
O=C(NCc1ccco1)C(c1ccncc1)N(CCC1=CCCCC1)C(=O)Cn1nnc2ccccc21 (stereo not given)	CYP2C19 inhib 50.8, CYP2C9 inhib 61.7
Cc1cccc(C(=O)Oc2ccccc2C2C[C@]3(C)CC(=O)NC3N2C(=O)c2cccc(C)c2)c1 (stereo not given in full)	CYP2C9 inhib 57
Cc1nc(NS(=O)(=O)c2ccccc2)sc1NC(=O)OCCN(C)C	none
CCc1ccccc1NC(=O)CSC1=C(C#N)C(c2ccc3c(c2)OCO3)C2=C(CCCC2=O)N1 (stereo not given)	CYP2C19 inhib 51, CYP2C9 inhib 80
CN(C)CCNC(=O)COc1cccc(Cl)c1	CYP2C19 inhib 72, CYP2C9 inhib 56
Cc1cccc(C)c1NC(=O)CSCC(=O)c1ccc(O)c(O)c1	none
CCc1c(C)nc(N)nc1OCC(F)(F)C(F)F	none
CCOC(=O)N1CCN(S(=O)(=O)c2ccc(C)cc2)C1c1ccc(OC)cc1 (stereo not given)	CYP2C19 inhib 74
CC1=NN(c2ccc(F)cc2)C(=O)C1C(c1cccc(O)c1)c1c(C)[nH]n(-c2ccc(F)cc2)c1=O (stereo not given)	CYP2C9 inhib 59 (no result: CD11b adhes enh, Mac1 fbg inh)
COc1ccc(S(=O)(=O)NCCC(C)C)cc1C	CYP2C19 inhib 85
C=CCc1cccc2cc(NC(C)=O)c(=O)oc12	CYP2C9 activ 2.8
CN1CCN(S(=O)(=O)c2ccc(NC(=O)c3csc4ccccc34)cc2)CC1	none
O=C(Cn1nnc(-c2ccc(Cl)cc2)n1)NCC1CCCCC1	none
COc1ccc(CCNC2=C(Cl)C(=O)N(CCc3ccccc3)C2=O)cc1OC	CYP2C19 inhib 60, CYP2C9 inhib 58
O=C(Nc1ccccc1)c1cc(S(=O)(=O)N2CCOCC2)cs1	none
CCOC(=O)C(NC(C)=O)(Nc1cccc(F)c1)C(F)(F)F (stereo not given)	none
CCOC(=O)C1CCCN(c2nc(C)nc3c2oc2ccccc23)C1 (stereo not given)	CYP2C19 inhib 58, CYP2C9 inhib 52
O=C(CSc1nnc2sc3ccccc3n12)c1ccco1	CYP2C19 inhib 51.2
COc1ccc(Cl)cc1NC(=O)Nc1cccc([N+](=O)[O-])c1C	none
Cc1ccc(-n2c(C)nc3c(cnn3-c3ccccc3Cl)c2=O)cc1C	CYP2C19 inhib 58.8
O=C(OCCN1CCCC1=O)c1cc(F)c(F)c(F)c1F	none (no result: CYP2C19 inhib, CYP2C9 activ, CYP2C9 inhib, CYP2C19 act)
COc1ccc2nc(NC(=O)CSc3nnc(N)s3)sc2c1	none (no result: CYP2C19 inhib, CYP2C9 activ, CYP2C9 inhib, CYP2C19 act)
Nc1cc2c([N+](=O)[O-])cccc2o1	none
COc1ccc(-c2nc(C#N)c(NCc3ccc(F)cc3)o2)cc1OC	none
CCCCN1C(=O)C(O)=C(C(C)=O)C1c1ccccc1 (stereo not given)	none
O=C(CCCCCN1C(=O)c2ccccc2C1=O)NCCc1nc2ccccc2[nH]1	CYP2C19 inhib 95, CYP2C9 inhib 91
COC(=O)c1cc(OC)c(OC)cc1-n1cnc2cc(OC)c(OC)cc2c1=O	none
COc1ccc(-n2cnnc2SCC(=O)c2cc(C)n(Cc3cccs3)c2C)cc1	CYP2C19 inhib 99, CYP2C9 inhib 76
O=S(=O)(c1ccc(Cl)cc1)N1CCC(O)(c2cccnc2)CC1	CYP2C19 inhib 57
C=CCNC(=O)c1onc(CSc2ccc(OC)cc2)c1C(=O)O	CYP2C9 inhib 52 (no result: CD11b adhes enh, Mac1 fbg inh)

Assay outcomes deposited in PubChem by Sanford-Burnham Center for Chemical Genomics.
